The list is not random: actives were taken first. Their share in the collection is about 19%.
TDP1 cell CPT: DT40-hTDP1 cell growth loss with CPT; 420,000 compounds, 12% hits; chicken DT40 Tdp1-/-;hTDP1 cells + 20 nM CPT, ATP luminescence, 48 h; Potency, µM (series often up to 46.2 µM), actives largely listed as inhibitors; also: nearly all actives have a fitted effect of over 55% in size
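Chicken DT40 Tdp1-/- cells complemented with human TDP1, 400 cells/well, exposed to compounds plus 20 nM camptothecin for at least 48 h at 37 C; viability read as ATP content by CellTiter-Glo luminescence.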
DT40 TDP1 no CPT: qHTS for Inhibitors of human tyrosyl-DNA phosphodiesterase 1 (TDP1): qHTS in cells in absence of CPT; 420,000 compounds, 15% hits; Potency, µM (doses to about 46.2 µM), most hits filed as inhibitors; DT40 Tdp1-/- hTDP1 cells, no CPT, ATP luminescence, 48 h; also: nearly all actives have a fitted effect of over 55% in size
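Seeded 400 DT40-hTDP1 cells/well (vehicle DMSO, no 20 nM CPT); pinned compounds; ≥48 hr at 37 °C; CellTiter-Glo luminescence as viability measure.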
TGFb inhibitor: TGF-b pathway inhibition; HepG2 CAGA-GFP TGF-b/SMAD3 reporter, GFP fluorescence, 18 h; TGF-beta stimulated, 500 pg/mL final; Potency, µM (series often up to 46.1 µM), hits mostly inhibitors; 410,000 compounds, 1.2% hits; also: nearly all actives have a fitted effect of over 65% in size
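Cell-based qHTS in HEPG2 carrying a CAGA-GFP Smad reporter; compounds added before 500 pg/mL final TGF-beta, 18 h incubation at 37 degrees C, GFP fluorescence quantified per cell by imaging cytometry.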
IL1B secr inh: inflammasome signaling inhibition, IL-1 beta readout. 360,000 compounds, 4.7% hits. activity change, % at 57.5 µM. AID 743279. THP-1 LPS/ATP IL-1B secretion, AlphaLISA, 16 h; hits give low values; in the data active = activity change below about -50%; inconclusive = mostly about -30% to -49%
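Secreted IL-1B measured by AlphaLISA bead assay after 16 h compound exposure of THP-1 cells; compounds (final up to 57.5 uM) added 1 h before LPS (250 ng/mL) and ATP (1.25 mM) stimulation; lower signal means less secretion.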
HepG2 viability: HepG2 cytotoxicity, counter-screen for TGF-b inhibitors. HepG2 CAGA-GFP viability, ATP luminescence, 18 h. Potency, µM (highest dose often 46.1 µM), most hits filed as cytotoxic. 410,000 compounds, 0.76% hits
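HepG2 CAGA-GFP cells (1000/well, DMEM with 1% FBS) received compound, then TGF-beta at 500 pg/mL final, and were incubated 18 hours at 37 degrees C. Viability was read by CellTiter-Glo luminescence. Media-only wells were set as complete cell-killing and DMSO as no toxicity.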
TDP1 block: TDP1 (human) enzyme inhibition | recombinant TDP1, AlphaScreen DNA substrate cleavage | Potency, µM (series often up to 130 µM), most hits filed as inhibitors | 350,000 compounds, 0.28% hits | AID 485290; also: nearly all actives have a fitted effect of over 40% in size
Target sequence (Q9NUW8 whole entry, looked up): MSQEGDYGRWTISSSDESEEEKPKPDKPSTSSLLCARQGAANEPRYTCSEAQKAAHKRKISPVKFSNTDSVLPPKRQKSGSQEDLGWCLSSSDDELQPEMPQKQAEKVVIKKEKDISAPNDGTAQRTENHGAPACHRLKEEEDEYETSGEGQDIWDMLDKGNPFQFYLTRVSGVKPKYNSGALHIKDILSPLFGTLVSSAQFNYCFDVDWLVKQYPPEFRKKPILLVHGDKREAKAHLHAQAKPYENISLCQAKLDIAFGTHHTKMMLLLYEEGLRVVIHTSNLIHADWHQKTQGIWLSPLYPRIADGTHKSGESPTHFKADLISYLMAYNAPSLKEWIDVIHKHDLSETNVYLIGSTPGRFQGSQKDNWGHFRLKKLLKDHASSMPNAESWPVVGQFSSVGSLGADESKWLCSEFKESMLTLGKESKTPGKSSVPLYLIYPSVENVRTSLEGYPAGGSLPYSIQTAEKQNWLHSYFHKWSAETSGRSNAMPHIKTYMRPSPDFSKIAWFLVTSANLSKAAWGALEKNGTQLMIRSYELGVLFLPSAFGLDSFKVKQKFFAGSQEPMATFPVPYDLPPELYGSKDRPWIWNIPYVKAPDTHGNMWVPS
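Steps: enzyme plus compound, 15 min RT; add biotin/phosphotyrosine-FITC oligonucleotide (15 nM final), react 5 min; add donor/acceptor beads (10 ug/ml final), 10 min; read AlphaScreen. Tdp1 at 1 nM final.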
Hits are given with their value; ! = repeats disagree. Unless noted, calls follow the shape of the dose curve; as a rule, active = well fitted curve in the direction sought with a large enough effect; inconclusive = small, poorly fitted or top-dose-only effect, or another doubt; inactive = no such curve, though single readings can be large; an effect the other way counts as inactive or inconclusive.

Results for CC1=NN(C(N)=S)C(=O)C1N=Nc1c(Cl)cc([N+](=O)[O-])cc1Cl (centres undefined) ?
TDP1 cell CPT: inconclusive; DT40 TDP1 no CPT: 16µM; TGFb inhibitor: inconclusive; IL1B secr inh: inactive; HepG2 viability: inactive

What do the screens show for `CCn1c(=O)cc(OCC(=O)NCc2ccc(F)cc2Cl)c2ccccc21`?
TDP1 cell CPT: inconclusive; DT40 TDP1 no CPT: 23.1µM; TGFb inhibitor: inactive; HepG2 viability: inactive; TDP1 block: inactive

How did COc1ccc(C2(C)NC(=O)N(CC(=O)NCc3ccccc3)C2=O)cc1OC (centres undefined) do in these assays?
TDP1 cell CPT: inactive; DT40 TDP1 no CPT: inactive; TGFb inhibitor: inactive; IL1B secr inh: inactive; HepG2 viability: inactive

Results for CCN1C(=O)c2ccccc2S(=O)(=O)c2ccc(C(=O)NCc3ccc(F)cc3)cc21 ?
TDP1 cell CPT: inconclusive; DT40 TDP1 no CPT: 23µM; TGFb inhibitor: inactive; HepG2 viability: inactive; TDP1 block: inactive

How did CCOC(=O)c1nc(Nc2cccc(C)c2)c2ccccc2n1 do in these assays?
TDP1 cell CPT: 23.1µM; DT40 TDP1 no CPT: 11.6µM; TGFb inhibitor: inactive; IL1B secr inh: inactive; HepG2 viability: inactive; TDP1 block: inactive

What do the screens show for `Cc1cccc(C(=O)NC2CCN(C#N)CC2)c1`?
TDP1 block: inactive

Results for COc1ccccc1NC(=O)c1cccc(S(=O)(=O)N2CCN(c3ccccc3)CC2)c1 ?
TDP1 cell CPT: inconclusive; DT40 TDP1 no CPT: inactive; TGFb inhibitor: inactive; IL1B secr inh: inconclusive; HepG2 viability: inactive; TDP1 block: inactive

How did COC(=O)c1ccc(C2c3c(oc4cc(C)c(C)cc4c3=O)C(=O)N2c2ccccn2)cc1 (centres undefined) do in these assays?
TDP1 cell CPT: inactive; DT40 TDP1 no CPT: inactive; TGFb inhibitor: inactive; HepG2 viability: inactive; TDP1 block: inactive

What do the screens show for `Clc1ccc(C2Nc3cccc4cccc(c34)N2)cc1Cl`?
TDP1 cell CPT: inconclusive; DT40 TDP1 no CPT: inconclusive; TGFb inhibitor: inactive; IL1B secr inh: inactive; HepG2 viability: inactive

What do the screens show for `O=C(NNc1nc(-c2ccccc2)cs1)c1ccccc1`?
TDP1 cell CPT: inconclusive; DT40 TDP1 no CPT: 20.6µM; TGFb inhibitor: inactive; IL1B secr inh: inactive; HepG2 viability: inactive; TDP1 block: inactive

How did O=C(NCC1CCCO1)C(c1cccs1)N(Cc1ccccc1Cl)C(=O)c1ccc(-c2ccccc2)[nH]1 (centres undefined) do in these assays?
TDP1 cell CPT: inconclusive; DT40 TDP1 no CPT: 23µM; TGFb inhibitor: inconclusive; IL1B secr inh: inconclusive; HepG2 viability: inactive; TDP1 block: inactive

How did Cc1ccc(-n2nc3c(c2NC(=O)c2c(-c4ccccc4Cl)noc2C)CSC3)cc1 do in these assays?
TDP1 cell CPT: 25.9µM; DT40 TDP1 no CPT: inconclusive; TGFb inhibitor: inactive; IL1B secr inh: inactive; HepG2 viability: inactive; TDP1 block: inactive

What do the screens show for `CC(C)COc1ccc(Nc2ncnc3ccc(Br)cc23)cc1`?
TDP1 cell CPT: 12µM; DT40 TDP1 no CPT: inconclusive; TGFb inhibitor: inactive; HepG2 viability: inactive

Results for COC(=O)c1c(NC(=O)CSc2nccn2C)sc(C)c1C ?
TDP1 cell CPT: inactive; DT40 TDP1 no CPT: inactive; TGFb inhibitor: inactive; IL1B secr inh: inactive; HepG2 viability: inactive

How did Cc1ccnc(NS(=O)(=O)c2ccc(NC(=O)c3ccc([N+](=O)[O-])s3)cc2)n1 do in these assays?
TDP1 cell CPT: inconclusive; DT40 TDP1 no CPT: inconclusive; TGFb inhibitor: inconclusive; IL1B secr inh: inactive; HepG2 viability: 11µM; TDP1 block: inactive

What do the screens show for `Cc1ccc(-c2cc3ncc4c(n3n2)-c2ccccc2OC4)cc1`?
TDP1 cell CPT: inactive; DT40 TDP1 no CPT: inactive; TGFb inhibitor: inactive; HepG2 viability: inactive; TDP1 block: inactive

Results for CCN(CC(=O)NCc1ccc(F)cc1)C(=O)C(C)Oc1cccc(Cl)c1 (centres undefined) ?
TDP1 cell CPT: inconclusive; DT40 TDP1 no CPT: inactive; TGFb inhibitor: inactive; IL1B secr inh: inactive; HepG2 viability: inactive; TDP1 block: inactive

Results for Cc1ccc(SCCOCCN2CC(C)OC(C)C2)cc1 (centres undefined) ?
TDP1 cell CPT: inactive; DT40 TDP1 no CPT: inactive; TGFb inhibitor: inactive; IL1B secr inh: inactive; HepG2 viability: inactive

How did CCNc1nc(C#N)nc(Nc2ccccc2)n1 do in these assays?
TDP1 cell CPT: inconclusive; DT40 TDP1 no CPT: 11µM; TGFb inhibitor: inactive; HepG2 viability: inactive; TDP1 block: inactive

How did CC(C)Cn1c2c(c(O)c(C(=O)Nc3ncccc3O)c1=O)CCCC2 do in these assays?
TDP1 cell CPT: inconclusive; DT40 TDP1 no CPT: inconclusive; TGFb inhibitor: inconclusive; IL1B secr inh: inactive; HepG2 viability: inactive; TDP1 block: inactive

What do the screens show for `C=CC[C@@H](CC(=O)NCCO)C(=O)N[C@H](C)COC(=O)[C@@H](CC=C)Cc1ccc(F)cc1`?
TDP1 cell CPT: inactive; DT40 TDP1 no CPT: inactive; TGFb inhibitor: inactive; IL1B secr inh: inactive; HepG2 viability: inactive; TDP1 block: inactive

Results for CC(Oc1ccc2c3c(c(=O)oc2c1)CCCC3)C(=O)NCc1ccncc1 (centres undefined) ?
TDP1 cell CPT: inconclusive; DT40 TDP1 no CPT: inconclusive; TGFb inhibitor: inactive; IL1B secr inh: inactive; HepG2 viability: inactive; TDP1 block: inactive

What do the screens show for `COc1ccc(CCN2C(=O)c3[nH]nc(-c4ccccc4O)c3C2c2ccccc2)cc1OC` (centres undefined)?
TDP1 cell CPT: 18µM; DT40 TDP1 no CPT: 21µM; TGFb inhibitor: inconclusive; IL1B secr inh: inconclusive; HepG2 viability: inactive; TDP1 block: inactive

What do the screens show for `COC(=O)c1c(-c2ccc(N(C)C)cc2)sc2ccc(OC)cc12`?
TDP1 cell CPT: inconclusive; DT40 TDP1 no CPT: 13µM; TGFb inhibitor: inactive; IL1B secr inh: inactive; HepG2 viability: inactive; TDP1 block: inactive

What do the screens show for `O=C(NC1CC1)c1ccccc1`?
TDP1 cell CPT: inactive; DT40 TDP1 no CPT: inactive; TGFb inhibitor: inactive; IL1B secr inh: inactive; HepG2 viability: inactive

Source: PubChem BioAssay
